Experimental data published in PubChem BioAssay (NCATS).
Values joined by “and” are separate entries in the source; they are usually repeats but may differ in a detail not shown here. Equal entries are not always repeated. Results filed as inconclusive are left out. A structure can be active in one record and inactive in another. Active and inactive are the calls of the source. Unless noted, calls follow the shape of the dose curve; as a rule, active = well fitted inhibition curve with a large enough effect; inconclusive = small, poorly fitted or top-dose-only effect; inactive = flat fitted curve, though single readings scatter.

Tests used:
[1] = Drug repurposing screens with cells derived from glioblastoma tumor samples (AID 1345199); settings: GBM patient neurospheres viability, ATP luminescence, 48 h; also: nearly all actives have a fitted effect of over 40% in size; also: potency is read from the fitted curve at half-maximal effect; as to activity, negative = cell killing: % is scaled to controls: 0 for no effect and ±100 for the full control effect
Procedure, shortened: (§1)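 Primary testing used CD133+ neurospheres from four GBM patients, seven concentrations, 48 h exposure and ATP-based viability; confirmation added three slower-growing patient lines.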

[2] = tested on: astro; test: as above; settings: viability, ATP luminescence, 48 h; series mostly up to 45.9 µM
Procedure, shortened: as §1

[3] = molecular target: Nuclear receptor subfamily 1 group I member 2 (Rattus norvegicus) (UniProt Q9R1A7); test: qHTS assay for small molecule activators of the rat pregnane X receptor (rPXR) signaling pathway (AID 651751; call rule not given here; also: 0% is about no effect); settings: rPXR reporter cells, luciferase (One-Glo), 24 h
[4] = qHTS assay for small molecule activators of the human pregnane X receptor (PXR) signaling pathway (AID 720659; call rule not given here; also: 0% is about no effect); settings: DPX-2 HepG2 CYP3A4-luciferase, 24 h; series mostly up to 92.3 µM
[5] = at 45.9 µM (top of the series), tumour line B
[6] = at 45.9 µM (top of the series), tumour line D
[7] = at 46 µM (top of the series), tumour line A
[8] = at 46.1 µM (top of the series), tumour line C

Chain of Nuclear receptor subfamily 1 group I member 2 (Rattus norvegicus) (Q9R1A7 whole entry, looked up): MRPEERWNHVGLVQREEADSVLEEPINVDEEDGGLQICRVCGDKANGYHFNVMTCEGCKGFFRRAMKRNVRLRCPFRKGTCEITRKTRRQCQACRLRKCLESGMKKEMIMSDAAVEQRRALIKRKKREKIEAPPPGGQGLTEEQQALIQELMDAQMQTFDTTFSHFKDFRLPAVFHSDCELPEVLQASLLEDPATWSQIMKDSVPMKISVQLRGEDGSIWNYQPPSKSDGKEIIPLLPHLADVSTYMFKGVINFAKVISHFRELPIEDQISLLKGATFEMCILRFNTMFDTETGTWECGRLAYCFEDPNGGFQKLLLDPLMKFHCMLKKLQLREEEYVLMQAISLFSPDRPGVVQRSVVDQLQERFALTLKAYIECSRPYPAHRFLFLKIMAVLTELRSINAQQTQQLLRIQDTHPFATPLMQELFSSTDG

CC(=O)N[C@@H](C=O)[C@H](O)[C@H](O)[C@@H](O)CO
inactive: activity, negative = cell killing [1, 5] -7.64% and 0.13% | activity, negative = cell killing [1, 6] -11.8% and 0.539% | activity, negative = cell killing [1, 7] 1.93% | activity, negative = cell killing [1, 8] 6.46% and 10.4% | Potency [2]

C[C@H]1C[C@H]2[C@@H]3CCC4=CC(=O)C=C[C@]4(C)[C@@]3(F)[C@@H](O)C[C@]2(C)[C@@]1(O)C(=O)CCl
inactive: activity, negative = cell killing [1, 5] 1.74% | activity, negative = cell killing [1, 6] -15.9% | activity, negative = cell killing [1, 8] 12.3% | Potency [2]
active: Potency ([1]; tumour line A) 35.5 µM

CS(=O)(=O)NC(=O)CCC/C=C\C[C@H]1C(=O)C[C@@H](O)[C@@H]1/C=C/[C@H](O)COc1ccccc1
inactive: activity, negative = cell killing [1, 5] -2.71% | activity, negative = cell killing [1, 6] -15.8% | activity, negative = cell killing [1, 7] -29.7% | activity, negative = cell killing [1, 8] 0.501% | Potency [2]

O=C(CO)[C@@H](O)[C@H](O)[C@H](O)CO
inactive: activity, negative = cell killing [1, 5] -6.93% | activity, negative = cell killing [1, 6] 1.86% | activity, negative = cell killing [1, 7] -24.2% | activity, negative = cell killing [1, 8] 19% | Potency [2]

CCOC(=O)[C@H](CCc1ccccc1)N[C@@H](C)C(=O)N1CC2(C[C@H]1C(=O)O)SCCS2
inactive: activity, negative = cell killing [1, 5] -13.1% | activity, negative = cell killing [1, 6] 3.06% | activity, negative = cell killing [1, 7] -27.1% | activity, negative = cell killing [1, 8] 2.21% | Potency [2]

CCN(CC)c1ccc(N=Nc2ccc(S(=O)(=O)N(C)C)cc2)c(S(=O)(=O)NCC[n+]2ccccc2)c1
active: Potency ([1]; tumour line A) 35.5 µM
inactive: activity, negative = cell killing [1, 5] -13% | activity, negative = cell killing [1, 6] -3.67% | activity, negative = cell killing [1, 8] -10.2% | Potency [2]

Cn1nnnc1SCC1=C(C(=O)O)N2C(=O)[C@@H](NC(=O)[C@H](OC=O)c3ccccc3)[C@H]2SC1
inactive: activity, negative = cell killing [1, 5] -10.5% | activity, negative = cell killing [1, 6] -17.5% | activity, negative = cell killing [1, 7] -11.9% | activity, negative = cell killing [1, 8] -8.9% | Potency [2]

CCC(=O)O
inactive: activity, negative = cell killing [1, 5] 6.59% | activity, negative = cell killing [1, 6] -5.65% | activity, negative = cell killing [1, 7] -7.77% | activity, negative = cell killing [1, 8] 7.14% | Potency [2]

CC(CN(C)C)CN1c2ccccc2S(=O)(=O)c2ccccc21 (stereo not given)
active: Potency ([1]; tumour line A) 17.8 µM
inactive: activity, negative = cell killing [1, 5] -1.87% | activity, negative = cell killing [1, 6] -21.7% | activity, negative = cell killing [1, 8] 14.3% | Potency [2]

CC1(C)C2CC[C@]3(C)[C@H](C(=O)C=C4[C@@H]5C[C@@](C)(C(=O)O)CC[C@]5(C)CC[C@]43C)[C@@]2(C)CC[C@@H]1O[C@H]1O[C@H](C(=O)O)[C@@H](O)[C@H](O)[C@H]1O[C@@H]1O[C@H](C(=O)O)[C@@H](O)[C@H](O)[C@H]1O (stereo not given in full)
inactive: activity, negative = cell killing [1, 5] -4.03% | activity, negative = cell killing [1, 6] -9.47% | activity, negative = cell killing [1, 7] -26.6% | activity, negative = cell killing [1, 8] -1.2% | Potency [2]

CCCCCC(O)/C=C/C=O (stereo not given)
inactive: activity, negative = cell killing [1, 5] 5.27% | activity, negative = cell killing [1, 6] -8.74% | activity, negative = cell killing [1, 7] -27.6% | activity, negative = cell killing [1, 8] 8.89% | Potency [2]

CCCN(CC)C(CC)C(=O)Nc1c(C)cccc1C (stereo not given)
inactive: activity, negative = cell killing [1, 5] -5.49% | activity, negative = cell killing [1, 6] -11.8% | activity, negative = cell killing [1, 7] -28.6% | activity, negative = cell killing [1, 8] -9.76% | Potency [2]

O=C1O[C@@H]2[C@@H](O)[C@H](O)O[C@@H]2[C@H]1O
inactive: activity, negative = cell killing [1, 5] -11.2% | activity, negative = cell killing [1, 6] -1.84% | activity, negative = cell killing [1, 7] -28.6% | activity, negative = cell killing [1, 8] -14% | Potency [2]

C[C@H]1C[C@@H]2[C@H]([C@@H](O)C[C@@]3(C)[C@H]2CC[C@]3(O)C(=O)COC(=O)CCC(=O)O)[C@@]2(C)C=CC(=O)C=C12
inactive: activity, negative = cell killing [1, 5] -16.2% | activity, negative = cell killing [1, 6] -23.4% | activity, negative = cell killing [1, 7] -16.8% | activity, negative = cell killing [1, 8] -3.84% | Potency [2]

CSCC[C@H](NC(=O)[C@H](Cc1ccc(OS(=O)(=O)O)cc1)NC(=O)[C@@H](N)CC(=O)O)C(=O)NCC(=O)N[C@@H](Cc1c[nH]c2ccccc12)C(=O)N[C@@H](CCSC)C(=O)N[C@@H](CC(=O)O)C(=O)N[C@@H](Cc1ccccc1)C(N)=O
inactive: activity, negative = cell killing [1, 5] -12.8% and -14.6% | activity, negative = cell killing [1, 6] -10.7% and -3.46% | activity, negative = cell killing [1, 7] -8.64% | activity, negative = cell killing [1, 8] 9.45% and -3.35% | Potency [2]

COc1cc2c(c(OC)c1OC)-c1c(cc3c(c1OC)OCO3)C[C@@H](C)[C@](C)(O)C2
inactive: activity, negative = cell killing [1, 5] -5.29% and -6.75% | activity, negative = cell killing [1, 6] -7.05% and -25.9% | activity, negative = cell killing [1, 7] -25% | activity, negative = cell killing [1, 8] -33.4% and -14.4% | Potency [2]
active: Potency ([1]; tumour line A) 22.4 µM

O=P(O)(O)OC(CO)CO
inactive: activity, negative = cell killing [1, 5] -13.5% | activity, negative = cell killing [1, 6] 14.6% | activity, negative = cell killing [1, 7] -6.76% | activity, negative = cell killing [1, 8] 3.76% | Potency [2]

O=S(=O)(O)Oc1ccc(C(c2ccc(OS(=O)(=O)O)cc2)c2ccccn2)cc1
inactive: activity, negative = cell killing [1, 5] 0.447% | activity, negative = cell killing [1, 6] -9.15% | activity, negative = cell killing [1, 7] 21.1% | activity, negative = cell killing [1, 8] 10.6% | Potency [2]

C/C(=C(/CCO)SSCC1CCCO1)N(C=O)Cc1cnc(C)nc1N (stereo not given)
inactive: activity, negative = cell killing [1, 5] -8.31% and -21.8% | activity, negative = cell killing [1, 6] -10.4% and -21.6% | activity, negative = cell killing [1, 8] -12.1% and -0.697% | Potency [2]
active: Potency ([1]; tumour line A) 25.1 µM

NCCCC(=O)O
inactive: activity, negative = cell killing [1, 5] -13.9% | activity, negative = cell killing [1, 6] -9.35% | activity, negative = cell killing [1, 7] 3.28% | activity, negative = cell killing [1, 8] -16.7% | Potency [2]

CCCOc1ccc2nc(NC(=O)OC)sc2c1
active: Potency ([1]; tumour line D) 10 µM

Cc1ccc(C2(O)CCN(CCCC(=O)c3ccc(F)cc3)CC2)cc1
active: Potency ([1]; tumour line D) 12.6 µM

CO[C@H]1C[C@H](O[C@H]2[C@H](C)O[C@@H](O[C@@H]3/C(C)=C/C[C@@H]4C[C@@H](C[C@]5(C=C[C@H](C)[C@@H](C6CCCCC6)O5)O4)OC(=O)[C@@H]4C=C(C)[C@@H](O)[C@H]5OC/C(=C\C=C\[C@@H]3C)[C@]54O)C[C@@H]2OC)O[C@@H](C)[C@@H]1O
active: Potency [2] 17.8 µM

CCCCCCCC/C=C\CCCCCCCC(=O)OC[C@@H](O)[C@H]1OC[C@H](O)[C@H]1O
inactive: activity, negative = cell killing [1, 5] -4.65% | activity, negative = cell killing [1, 6] 1.42% | Potency [2] | max response [3] 1.88% | outcome [4]

CCCCCCCCCCCCCCCCCC(=O)OCCO
inactive: activity, negative = cell killing [1, 5] -18.6% | activity, negative = cell killing [1, 6] -21.2% | activity, negative = cell killing [1, 8] -6.14% | Potency [2]

CO[C@@H]1[C@@H](O[C@@H]2O[C@H](C)[C@@H](O[C@H]3C[C@@](C)(O)[C@@H](OC(=O)CC(C)C)[C@H](C)O3)[C@H](N(C)C)[C@H]2O)[C@@H](CC=O)C[C@@H](C)[C@@H](O)/C=C/C=C/C[C@@H](C)OC(=O)C[C@H]1O
active: Potency ([1]; tumour line A) 12.6 µM
inactive: activity, negative = cell killing [1, 6] -21.1% | activity, negative = cell killing [1, 8] -11.8% and -30.6% | Potency [2]

C/C=C(/CC[C@@H](C)[C@H]1CC[C@H]2C3=CC[C@H]4[C@H](C)[C@@H](O)CC[C@]4(C)[C@H]3CC[C@]12C)C(C)C
inactive: activity, negative = cell killing [1, 5] -6.71% | activity, negative = cell killing [1, 6] -7.38% | activity, negative = cell killing [1, 8] 9.21% | Potency [2]

CCC(=O)OCC(=O)[C@@]1(OC(=O)CC)[C@@H](C)C[C@H]2[C@@H]3CCC4=CC(=O)C=C[C@]4(C)[C@@]3(Cl)[C@@H](O)C[C@@]21C
active: Potency ([1]; tumour line A) 10 µM
inactive: activity, negative = cell killing [1, 5] -9.44% | activity, negative = cell killing [1, 8] -19% | Potency [2]

CC(=O)OC[C@H]1O[C@@H](O[C@H]2[C@H](O)[C@@H](OC(=O)c3ccccc3C(=O)O)[C@H](O)O[C@@H]2COC(C)=O)[C@H](O)[C@@H](OC(=O)c2ccccc2C(=O)O)[C@@H]1O
inactive: activity, negative = cell killing [1, 5] -10.5% | activity, negative = cell killing [1, 6] -4.26% | activity, negative = cell killing [1, 8] 6.79% | Potency [2]

CC(CC(c1ccccc1)c1ccccc1)NC(C)(C)C (stereo not given)
inactive: Potency [2]
